The nature of test [1]: qHTS of pediatric cancer cell lines to identify multiple opportunities for drug repurposing: Primary screen for Rh18 cells (AID 1347102). Note: nearly all actives have a fitted effect of over 65% in size. Note: potency is the fitted concentration of half-maximal effect. The method in brief: (§1)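 Cells (500-1,000/well) in growth media were settled 5 h at 37 degrees C, then given compounds for 48 h. Viability was read as CellTiter-Glo luminescence. Primary runs used MIPE at 11 points (0.78 nM-46 µM) and NPC at 8 points (0.59 nM-46 µM); follow-ups used 11 points.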

Test [2] in a line: qHTS of pediatric cancer cell lines to identify multiple opportunities for drug repurposing: Primary screen for OHS-50 cells (AID 1347103). Note: nearly all actives have a fitted effect of over 40% in size. Note: potency is the fitted concentration of half-maximal effect. In a few lines:
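Cells (500-1,000/well) rested 5 h, then received compounds for 48 h; metabolically active cells were measured by CellTiter-Glo luminescence. Final concentrations spanned up to 46 µM (MIPE, 11-point) or 0.59 nM-46 µM (NPC, 8-point) in primary screens, 11-point in follow-ups.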
(qHTS replaces the single test concentration by a dilution series.)

Test [3] in a line: qHTS of pediatric cancer cell lines to identify multiple opportunities for drug repurposing: Primary screen for RD cells (AID 1347104). Note: nearly all actives have a fitted effect of over 55% in size. Note: potency is the fitted concentration of half-maximal effect. The method in brief:
(§2)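 Cells seeded at 500-1,000 cells/well in growth media, rested 5 hours at 37 degrees C, 5% CO2, then dosed; MIPE compounds at 11-point (from 0.78 nM) and NPC at 8-point (from 0.59 nM) final concentrations. Viability by CellTiter-Glo luminescence after 48 hours.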

Test [4] can be described thus: qHTS of pediatric cancer cell lines to identify multiple opportunities for drug repurposing: Primary screen for MG 63 (6-TG R) cells (AID 1347105). Note: nearly all actives have a fitted effect of over 50% in size. Note: potency is the fitted concentration of half-maximal effect. The method in brief: as §2
Test [5] in a line: qHTS of pediatric cancer cell lines to identify multiple opportunities for drug repurposing: Primary screen for control Hh wild type fibroblast cells (AID 1347106). Note: nearly all actives have a fitted effect of over 55% in size. Note: potency is the fitted concentration of half-maximal effect. In a few lines:
as §1

Test [6] is described as follows: qHTS of pediatric cancer cell lines to identify multiple opportunities for drug repurposing: Primary screen for Rh30 cells (AID 1347107). Note: series mostly up to about 46 µM; nearly all actives have a fitted effect of over 75% in size. The method in brief: as §1
A short description of test [7]: qHTS of pediatric cancer cell lines to identify multiple opportunities for drug repurposing: Primary screen for Rh41 cells (AID 1347108). Note: nearly all actives have a fitted effect of over 70% in size. Note: potency is the fitted concentration of half-maximal effect. The method in brief:
as §2

Test [8] in a line: qHTS of pediatric cancer cell lines to identify multiple opportunities for drug repurposing: Confirmatory screen for NB1643 cells (AID 1347109). Note: nearly all actives have a fitted effect of over 45% in size. Note: potency is the fitted concentration of half-maximal effect. In a few lines: as §1
Test [9] in a line: qHTS of pediatric cancer cell lines to identify multiple opportunities for drug repurposing: Confirmatory screen for BT-12 cells (AID 1347112). Note: nearly all actives have a fitted effect of over 55% in size. Note: potency is the fitted concentration of half-maximal effect. The method in brief:
as §1

Test [10] can be described thus: qHTS of pediatric cancer cell lines to identify multiple opportunities for drug repurposing: Confirmatory screen for LAN-5 cells (AID 1347113). Note: nearly all actives have a fitted effect of over 65% in size. Note: potency is the fitted concentration of half-maximal effect. In a few lines:
as §1

A short description of test [11]: qHTS of pediatric cancer cell lines to identify multiple opportunities for drug repurposing: Confirmatory screen for MG 63 (6-TG R) cells (AID 1347119). Note: potency is the fitted concentration of half-maximal effect; nearly all actives have a fitted effect of over 55% in size. The method in brief: as §1
A short description of test [12]: qHTS of pediatric cancer cell lines to identify multiple opportunities for drug repurposing: Confirmatory screen for control Hh wild type fibroblast cells (AID 1347121). Note: nearly all actives have a fitted effect of over 70% in size. Note: potency is the fitted concentration of half-maximal effect. The method in brief: as §1
Test [13] in a line: qHTS of pediatric cancer cell lines to identify multiple opportunities for drug repurposing: Confirmatory screen for U-2 OS cells (AID 1347122). Note: nearly all actives have a fitted effect of over 65% in size. Note: potency is the fitted concentration of half-maximal effect. In a few lines:
as §1

Test [14] can be described thus: qHTS of pediatric cancer cell lines to identify multiple opportunities for drug repurposing: Confirmatory screen for Rh41 cells (AID 1347123).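 Note: 48 h compound exposure; nearly all actives have a fitted effect of over 60% in size.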 Note: potency is the fitted concentration of half-maximal effect. The method in brief: as §1
Test [15] can be described thus: qHTS of pediatric cancer cell lines to identify multiple opportunities for drug repurposing: Confirmatory screen for Rh18 cells (AID 1347125). Note: nearly all actives have a fitted effect of over 55% in size. Note: potency is the fitted concentration of half-maximal effect. In a few lines: as §1
The nature of test [16]: qHTS of pediatric cancer cell lines to identify multiple opportunities for drug repurposing: Confirmatory screen for DAOY cells (AID 1347114). Note: nearly all actives have a fitted effect of over 65% in size. Note: potency is the fitted concentration of half-maximal effect. In a few lines: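 Viability measured as metabolically active cells via CellTiter-Glo luminescence following 48 hours of compound exposure, 11-point dilutions in confirmatory testing. 500-1,000 cells/well plated 5 hours before dosing; controls were DMSO and 2.3 µM bortezomib.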

The nature of test [17]: qHTS of pediatric cancer cell lines to identify multiple opportunities for drug repurposing: Confirmatory screen for NB-EBc1 cells (AID 1347115).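 Note: potency is the fitted concentration of half-maximal effect; cells exposed to compound for 48 h before the viability read; nearly all actives have a fitted effect of over 45% in size.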 In a few lines: as §1
The nature of test [18]: qHTS of pediatric cancer cell lines to identify multiple opportunities for drug repurposing: Confirmatory screen for BT-37 cells (AID 1347117). Note: nearly all actives have a fitted effect of over 55% in size. Note: potency is the fitted concentration of half-maximal effect. The method in brief:
as §1

Test [19] can be described thus: qHTS of pediatric cancer cell lines to identify multiple opportunities for drug repurposing: Confirmatory screen for TC32 cells (AID 1347118). Note: potency is the fitted concentration of half-maximal effect. The method in brief:
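Luminescent ATP read-out (CellTiter-Glo) of metabolically active TC32 cells after 48 h exposure. Concentration-response curves came from 11-point (MIPE, 0.78 nM–46 µM) or 8-point (NPC, 0.59 nM–46 µM) primary titrations; follow-up used 11 points.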

Test [20] in a line: qHTS of pediatric cancer cell lines to identify multiple opportunities for drug repurposing: Confirmatory screen for RD cells (AID 1347124). Note: potency is the fitted concentration of half-maximal effect. In a few lines:
as §1

SMILES strings stand for the structures. Values joined by “and” are separate entries in the source; they are usually repeats but may differ in a detail not shown here. Equal entries are not always repeated. Records with an inconclusive call do not appear. Active and inactive are the calls of the source. Calls come from the whole dose curve; as a rule, active = well fitted curve in the direction sought with a large enough effect; inconclusive = small, poorly fitted or top-dose-only effect, or another doubt; inactive = no such curve, though single readings can be large; an effect the other way counts as inactive or inconclusive.

On to `CCOC(=O)C(C)(C)Oc1ccc(Cl)cc1`, for which the Potency entry in [1], in [2], in [3], in [4], in test [5] and in [7] was “inactive” throughout. For the same compound, the outcome in [6] was inactive.
Turning to `CS(=O)(=O)Nc1ccc([N+](=O)[O-])cc1Oc1ccccc1`, the Potency entry in [1], in test [2], in [3], in test [4], in [5] and in [7] was “inactive” throughout. The Potency entry in [8], in [9], in [10], in [12], in test [13] and in test [15] was “inactive” throughout. In addition, in test [6], the compound was called inactive. The values for the Potency in test [11] and in [14] were 16.5 µM (active) and 18.5 µM (active), respectively.
With `O=C1c2c(O)ccc(O)c2C(=O)c2c(NCCNCCO)ccc(NCCNCCO)c21`, the Potency in test [1] was 2.09 µM (active) and 2.37 µM (active); in test [2], 344 nM (active) and 49 nM (active); in test [3], 4.69 µM (active) and 6.68 µM (active); in test [4] it was 372 nM (active); in test [5], 13.3 µM (active); in test [7] it was 4.18 µM (active) and 9.44 µM (active). Also, the Potency is 0.369 µM (active) in test [8]; 1.85 µM (active) in [9]; 0.165 µM (active) in test [10]; 7.37 µM (active) in test [16]; 0.414 µM (active) in test [17]; 0.261 µM (active) in test [18]. For the same compound, the Potency in [19] is 0.131 µM (active); in [11], 0.414 µM (active); in test [12], 14.7 µM (active); in [13] it was 5.22 µM (active); in test [14], 0.465 µM (active); in test [20], 2.61 µM (active). In addition, the Potency in test [15] is 2.61 µM (active).
`CC[C@@]1(O)C(=O)OCc2c1cc1n(c2=O)Cc2cc3c(CN(C)C)c(O)ccc3nc2-1`: the Potency in test [1] was 473 nM (active) and 1.48 µM (active); in test [2], 27.6 nM (active) and 109 nM (active); in test [3] it was 2.66 µM (active) and 4.69 µM (active); in [4] it was 66.8 nM (active) and 296 nM (active); in [7], 2.11 µM (active) and 2.64 µM (active); in test [8], 0.329 µM (active). Moreover, the Potency is 3.69 µM (active) in test [9]; 0.185 µM (active) in test [10]; 5.22 µM (active) in test [16]; 0.0928 µM (active) in test [17]; 0.117 µM (active) in [18]; 0.0585 µM (active) in [19]. Further, the Potency in test [11] is 0.329 µM (active); in [13], 10.4 µM (active); in test [14], 3.69 µM (active); in [20], 5.85 µM (active); in test [15] it was 5.22 µM (active). Also, in test [12], the Potency result is “inactive”.
As for `Cc1cn([C@H]2C[C@H](N=[N+]=[N-])[C@@H](CO)O2)c(=O)[nH]c1=O`, the Potency entry in test [1], in [2], in test [3], in test [4] and in [5] was “inactive” throughout. In addition, in [6], the outcome was inactive.
As to `CC[N+](CC)(CC)CCOc1cccc(OCC[N+](CC)(CC)CC)c1OCC[N+](CC)(CC)CC`, the Potency result in test [1], in test [2], in test [3], in test [4] and in [5] was “inactive” throughout.
As to `CCc1cccc2c3c([nH]c12)C(CC)(CC(=O)O)OCC3` (stereo unspecified), the Potency result in test [1], in test [2], in test [3], in test [4], in test [5] and in test [7] was “inactive” each time. In addition, the compound was classed as inactive in test [6].
As to `CN(C)C(=N)N=C(N)N`, the Potency entry in [1], in test [2], in [3], in test [4] and in test [5] was “inactive” throughout. Moreover, the call in test [6] was inactive.
Regarding `C[C@](N)(Cc1ccc(O)c(O)c1)C(=O)O`, the Potency entry in test [1], in test [2], in test [3], in test [4], in [5] and in test [7] was “inactive” throughout.
Take `CN1C(C(=O)Nc2ccccn2)=C(O)c2ccccc2S1(=O)=O`: the Potency entry in [1], in test [2], in [3], in test [4], in test [5] and in [7] was “inactive” in each case.
Take `CC(C)(Oc1ccc(C2CC2(Cl)Cl)cc1)C(=O)O` (stereo unspecified): the Potency result in [1], in [3], in test [4] and in test [5] was “inactive” each time.
Take `NCCS(=O)(=O)O`: the Potency result in test [1], in test [3], in test [4] and in [5] was “inactive” each time.
Take `COc1ccccc1OCCNCC(O)COc1cccc2[nH]c3ccccc3c12` (stereo unspecified): the Potency result in test [1], in test [3], in test [4] and in test [5] was “inactive” throughout. In addition, the call in [6] was inactive.
As to `COC(=O)Nc1nc2ccc(C(=O)c3cccs3)cc2[nH]1`, the Potency entry in test [1], in [5], in [12] and in [15] was “inactive” throughout. Moreover, the Potency in [2] was 8.6 nM (active) and 309 nM (active); in [8] it was 0.522 µM (active); in test [9] it was 0.522 µM (active); in test [10], 0.522 µM (active); in test [16], 0.131 µM (active); in [18], 0.329 µM (active). In addition, the Potency was 0.131 µM (active) in test [19], 0.147 µM (active) in test [11], 0.208 µM (active) in test [13] and 0.233 µM (active) in test [20]. For the same compound, the result in test [6] was inactive.
With `COc1cc2c(c(OC)c1OC)-c1ccc(OC)c(=O)cc1[C@@H](NC(C)=O)CC2`, the Potency entry in [1], in [4], in test [5], in test [12] and in test [15] was “inactive” each time. Further, the Potency in test [2] is 4.9 nM (active) and 1 nM (active); in test [8], 0.0447 µM (active); in test [9] it was 0.0631 µM (active); in [10], 0.0891 µM (active); in test [16], 0.02 µM (active); in [18] it was 0.0562 µM (active). For the same compound, the Potency was 0.0355 µM (active) in [19], 0.1 µM (active) in test [11], 0.112 µM (active) in test [13] and 0.0708 µM (active) in test [20]. In test [6], the call was inactive.
Consider `C[C@@H]1CC(=O)NN=C1c1ccc(NN=C(C#N)C#N)cc1`, for which the Potency result in test [1] and in test [5] was “inactive” throughout. The Potency is 29.6 µM (active) in test [3] and 10600 nM (active) in test [4].
Take `COc1cc2nc(N3CCN(C(=O)C4COc5ccccc5O4)CC3)nc(N)c2cc1OC` (stereo unspecified): the Potency is 26.4 µM (active) in [1] and 24.6 µM (active) in [2]. The Potency result in test [4], in test [5] and in test [7] was “inactive” throughout. Also, in test [6], the compound was classed as inactive.
Turning to `COc1ccc(C2CNC(=O)C2)cc1OC1CCCC1` (stereo unspecified), the Potency entry in test [1], in test [3], in test [4], in [5] and in test [7] was “inactive” throughout. Also, the outcome in test [6] was inactive.
On to `CCN1CCCC1CNC(=O)c1cc(S(=O)(=O)CC)c(N)cc1OC` (stereo unspecified), for which the Potency result in [1], in test [3], in [4] and in test [5] was “inactive” in each case.
`NC12CC3CC(CC(C3)C1)C2`: the Potency entry in [1], in [3], in test [4], in test [5], in test [7] and in [8] was “inactive” each time. Moreover, the Potency entry in test [9], in test [10], in test [16], in test [18], in test [19] and in [12] was “inactive” in each case. The Potency result in test [13], in [14], in [20] and in test [15] was “inactive” each time. The result in test [6] was inactive.

The record behind these values is PubChem BioAssay (NCATS).
